Data on 6 compounds can be found in PubChem BioAssay (Tox21).

Unmarked numbers belong to inactive results. Inconclusive results are not listed. The source made the active and inactive calls. Unless noted, the call rests on the fitted dose curve.

Assay [1] in a line: Nuclear factor erythroid 2-related factor 2/antioxidant responsive element (Nrf2/ARE) small molecule agonists: qHTS cell viability counter screen in human keratinocytes (AID 1919968; active means well fitted curve in the direction sought with a large enough effect in the repeat runs; an effect the other way counts as inactive or inconclusive; further: nearly all actives have a fitted effect of over 55% in size). In a few lines: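 Fluorescence read-out from CellTiter-Fluor after 1 h at 37 C. Wells held HaCaT-derived ARE-luciferase reporter cells (1,500/well) treated 23 h with DMSO-dissolved compounds. Run in the same wells as the luciferase agonist read.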

Assay [2] is described as follows: Nuclear factor erythroid 2-related factor 2/antioxidant responsive element (Nrf2/ARE) small molecule agonists: luciferase reporter gene qHTS assay in human keratinocytes (AID 1919969). Further: nearly all actives have a fitted effect of over 35% in size. Further: potency means the concentration at half of the fitted maximal effect. On the technique in general: In a reporter assay the amount or activity of a reporter protein is the signal.
The target of assay [3] is KiSS-1 receptor (Homo sapiens) (UniProt Q969F8). Nature of the assay: Human kisspeptin (KISS1R) small molecule agonists, calcium flux assay in KISS1R-HEK293 cells (AID 1920064; active means well fitted curve in the direction sought with a large enough effect in the repeat runs; an effect the other way counts as inactive or inconclusive). In a few lines: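 Calcium flux read-out: kinetic fluorescence at Ex/Em=480/540, 1 s intervals over 3 min, after pin-tool compound addition to dye-loaded KISS1R-HEK293 cells. Fifteen concentrations, triplicates.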
KiSS-1 receptor (Homo sapiens), sequence (Q969F8 whole entry, looked up): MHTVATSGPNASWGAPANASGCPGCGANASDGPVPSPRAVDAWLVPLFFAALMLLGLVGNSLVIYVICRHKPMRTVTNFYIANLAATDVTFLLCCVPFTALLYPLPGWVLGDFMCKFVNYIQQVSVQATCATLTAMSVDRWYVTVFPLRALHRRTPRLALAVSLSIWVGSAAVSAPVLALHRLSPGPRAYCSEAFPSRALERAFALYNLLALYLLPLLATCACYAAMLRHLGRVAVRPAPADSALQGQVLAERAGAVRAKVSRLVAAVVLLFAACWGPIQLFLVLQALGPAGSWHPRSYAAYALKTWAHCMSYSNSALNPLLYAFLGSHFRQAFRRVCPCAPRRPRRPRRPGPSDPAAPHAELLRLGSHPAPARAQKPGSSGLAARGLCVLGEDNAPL
(A change in cytosolic calcium serves as a functional read-out for many receptors and channels.)

Assay [4] can be described thus: G protein-coupled receptor (GPCR) small molecule agonists, calcium flux assay: HEK293 wild type cell line counter screen (AID 1920065). In a few lines:
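Agonist mode; 18 h seeding at 37 C, 1 h dye load at 37 C; compounds pinned from DMSO, ATP as positive control; kinetic fluorescence 480/540 nm, 3 min, 1 s reads; 15 concentrations, triplicate.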

A short description of assay [5]: p53 small molecule agonists, cell-based qHTS assay with human liver microsomes (AID 1963577).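 Further: p53 response element beta-lactamase reporter cells with liver microsomes plus NADPH.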 The essentials: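 16 h, 37 C exposure of p53RE-bla cells to compounds with human liver microsomes and NADPH (0.5 mg/mL final each); detection via LiveBLAzer mixture, 2 h dark at room temperature.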
On the technique in general: In qHTS, concentration-response curves come from the screen itself.

Assay [6] in a line: p53 small molecule agonists, cell-based qHTS assay with rat liver microsomes (AID 1963578). In a few lines:
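With rat liver microsomes and NADPH present (0.5 mg/mL final each), p53RE-bla cells are treated with compound for 16 h at 37 C. LiveBLAzer detection mixture is then applied for 2 h at room temperature in the dark.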

Assay [7] is described as follows: p53 small molecule agonists, cell-based qHTS assay with human liver microsomes: qHTS cell viability counter screen (AID 1963579). Further: nearly all actives have a fitted effect of over 45% in size. In a few lines:
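In this multiplexed counter screen, the reporter plates were subsequently treated with CellTiter-Glo so that cell viability, reflected by luminescence, could be recorded for p53RE-bla cells dosed 16 h with compounds under microsomal activation (HLM and NADPH).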

Assay [8] can be described thus: p53 small molecule agonists, cell-based qHTS assay with rat liver microsomes: qHTS cell viability counter screen (AID 1963580). Further: nearly all actives have a fitted effect of over 45% in size. In a few lines: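 After the beta-lactamase ratio was read, CellTiter-Glo was added to the same wells and luminescence measured at 30 min; cells had been treated 16 h at 37 C with compounds, rat liver microsomes and NADPH (0.5 mg/mL final each).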

A short description of assay [9]: p53 small molecule agonists, cell-based qHTS assay: qHTS cell viability counter screen (AID 1963581). Further: nearly all actives have a fitted effect of over 45% in size. The essentials:
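Cytotoxicity read-out: ATP-based luminescence (CellTiter-Glo, 30 min RT) measured in the same wells as the p53 reporter assay, HCT-116 p53RE-bla cells, 16 h compound exposure at 37 C.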

Assay [10] deals with 5-hydroxytryptamine receptor 2A (Homo sapiens) (UniProt P28223). Nature of the assay: 5-hydroxytryptamine receptor 2A (HTR2A) small molecule antagonists, cell-based qHTS assay (AID 1963586). Further: nearly all actives have a fitted effect of over 45% in size. The essentials:
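CHO cells stably expressing human HTR2A were plated for 18 h at 37 C, then loaded with calcium dye for 1 h. Compounds were preincubated 5 min at room temperature before DOI (4 nM solution) was added. Kinetic fluorescence was read for 3 min.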

The target is the same in assay [11]. Nature of the assay: 5-hydroxytryptamine receptor 2A (HTR2A) small molecule agonists, cell-based qHTS assay (AID 1963587). Further: nearly all actives have a fitted effect of over 30% in size. The essentials: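 CHO cells stably expressing human HTR2A, plated 18 h, loaded with calcium dye 1 h at 37 C. Agonist mode: compounds added and intracellular calcium fluorescence recorded kinetically for 2 min at 1 sec intervals.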
Assay [12] addresses Muscarinic acetylcholine receptor M1 (Homo sapiens) (UniProt P11229). Nature of the assay: Cholinergic receptor muscarinic 1 (CHRM1) small molecule antagonists, cell-based qHTS assay (AID 1963588). Further: nearly all actives have a fitted effect of over 40% in size. In a few lines:
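Compounds were tested at 15 concentrations in three independent runs. Dye-loaded CHRM1-CHO cells were exposed 5 min at room temperature before stimulation by acetylcholine added at 50nM. Intracellular calcium was read kinetically on FDSS for 3 min.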

Assay [13] shares this target. Nature of the assay: Cholinergic receptor muscarinic 1 (CHRM1) small molecule agonists, cell-based qHTS assay (AID 1963589). Further: nearly all actives have a fitted effect of over 35% in size. The essentials:
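Calcium flux read-out: kinetic fluorescence at 1 sec intervals after pin-tool compound addition to dye-loaded CHRM1-CHO cells (human M1). Agonist mode; 15 concentrations tested in triplicate independent runs.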

Assay [14] can be described thus: cAMP Responsive Elements (CRE) small molecule agonists, cell-based qHTS assay (AID 1963590). The essentials: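 Beta-lactamase reporter readout: LiveBLAzer B/G FRET substrate, 2 h at room temperature, added after 3 h compound treatment of CRE-bla HEK 293T cells at 37 C/5% CO2.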
The nature of assay [15]: cAMP Responsive Elements (CRE) small molecule antagonists, cell-based qHTS assay (AID 1963591; active means well fitted inhibition curve with a large enough effect in the signal ratio in the repeat runs, not every such curve was filed as active; the % refers to the signal ratio). In a few lines:
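HEK293T CRE-bla; 18 h preincubation; compound pin-transfer; NKH477 0.25 uM final, 3 h, 37 C; LiveBLAzer FRET substrate 2 h RT.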

Assay [16] deals with Beta-2 adrenergic receptor (Homo sapiens) (UniProt P07550). Nature of the assay: Adrenergic beta2 receptor (ADRB2) small molecule antagonists, cell-based qHTS assay (AID 1963592). Further: series mostly up to about 92 µM; nearly all actives have a fitted effect of over 50% in size. In a few lines: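 Assay format: CHO-ADRB2 cells, 18-20hr seeding at 37C/5% CO2, then compound plus 1nM isoproterenol agonist mix for 0.5hr RT. Homogeneous time-resolved fluorescence cAMP detection after 1hr, expressed as 665/615 nm ratio.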
Beta-2 adrenergic receptor (Homo sapiens), sequence (P07550 whole entry, looked up): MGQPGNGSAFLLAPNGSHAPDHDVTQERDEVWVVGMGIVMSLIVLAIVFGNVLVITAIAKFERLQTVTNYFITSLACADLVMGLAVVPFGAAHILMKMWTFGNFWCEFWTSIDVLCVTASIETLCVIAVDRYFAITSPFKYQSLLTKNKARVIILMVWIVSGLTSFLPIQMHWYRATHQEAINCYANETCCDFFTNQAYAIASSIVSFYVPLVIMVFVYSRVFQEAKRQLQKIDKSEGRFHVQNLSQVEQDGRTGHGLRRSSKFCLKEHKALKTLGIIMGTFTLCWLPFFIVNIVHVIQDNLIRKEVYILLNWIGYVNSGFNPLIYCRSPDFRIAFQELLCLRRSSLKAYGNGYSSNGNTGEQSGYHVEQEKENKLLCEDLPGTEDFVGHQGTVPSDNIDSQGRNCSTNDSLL

For assay [17], the target named is D(2) dopamine receptor (Homo sapiens) (UniProt P14416). Nature of the assay: Dopamine D2 receptor (DRD2) small molecule agonists, cell-based qHTS assay (AID 1963594). Further: nearly all actives have a fitted effect of over 35% in size. In a few lines: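 HEK293 cells stably expressing human DRD2, pre-treated with PDE inhibitor Ro20-1724 (0.1 mM final) and compound 10 min at room temperature, then stimulated with NKH477 (200nM […]) for 30 min. cAMP read by HTRF (665/620 nm).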
D(2) dopamine receptor (Homo sapiens), sequence (P14416 whole entry, looked up): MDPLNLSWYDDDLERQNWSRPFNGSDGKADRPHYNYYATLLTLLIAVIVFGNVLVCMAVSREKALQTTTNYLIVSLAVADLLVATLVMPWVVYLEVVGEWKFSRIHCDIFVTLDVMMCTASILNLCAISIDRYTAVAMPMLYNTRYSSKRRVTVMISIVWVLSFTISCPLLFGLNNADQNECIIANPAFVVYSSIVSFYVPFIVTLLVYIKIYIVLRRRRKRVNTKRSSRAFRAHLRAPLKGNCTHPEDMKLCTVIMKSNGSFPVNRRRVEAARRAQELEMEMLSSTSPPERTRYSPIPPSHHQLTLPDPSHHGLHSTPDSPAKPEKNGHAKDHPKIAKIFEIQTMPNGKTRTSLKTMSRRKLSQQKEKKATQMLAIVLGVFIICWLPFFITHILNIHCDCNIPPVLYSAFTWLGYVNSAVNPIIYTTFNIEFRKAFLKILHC

Assay [18] has the same target. Nature of the assay: Dopamine D2 receptor (DRD2) small molecule antagonists, cell-based qHTS assay (AID 1963595; active means well fitted inhibition curve with a large enough effect in the signal ratio in the repeat runs, with a control signal flat; the % refers to the signal ratio). The essentials: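 In this cell-based antagonist screen, compounds act for 10 min at room temperature before a 30 min challenge with 12 nM quinpirole and 200 nM NKH477. cAMP is quantified by HTRF competition in DRD2-HEK293 cells containing 0.1 mM Ro20-1724.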

The nature of assay [19]: p53 small molecule agonists, cell-based qHTS assay (AID 1963582; active means well fitted activation curve with a large enough effect in the signal ratio in the repeat runs, not every such curve was filed as active; the % refers to the signal ratio). In a few lines:
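Fluorescence intensity read-out of a beta-lactamase reporter under a p53 response element. Cells were exposed to DMSO-dissolved compounds for 16 h at 37 C, then developed with FRET substrate for 2 h at RT.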

Muscarinic acetylcholine receptor M1 (Homo sapiens), sequence (P11229 whole entry, looked up): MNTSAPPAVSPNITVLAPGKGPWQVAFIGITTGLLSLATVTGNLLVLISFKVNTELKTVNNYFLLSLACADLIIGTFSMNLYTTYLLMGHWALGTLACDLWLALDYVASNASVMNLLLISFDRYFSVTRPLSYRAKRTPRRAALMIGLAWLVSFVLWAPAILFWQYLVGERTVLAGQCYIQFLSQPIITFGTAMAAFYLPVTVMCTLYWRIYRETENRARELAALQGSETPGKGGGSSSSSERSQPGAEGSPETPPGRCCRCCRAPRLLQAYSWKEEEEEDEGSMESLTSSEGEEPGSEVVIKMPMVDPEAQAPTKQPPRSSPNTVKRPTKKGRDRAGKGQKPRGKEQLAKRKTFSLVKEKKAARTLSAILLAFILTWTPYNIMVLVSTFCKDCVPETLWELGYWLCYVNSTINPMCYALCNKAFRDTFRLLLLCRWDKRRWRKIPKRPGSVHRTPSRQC
5-hydroxytryptamine receptor 2A (Homo sapiens), sequence (P28223 whole entry, looked up): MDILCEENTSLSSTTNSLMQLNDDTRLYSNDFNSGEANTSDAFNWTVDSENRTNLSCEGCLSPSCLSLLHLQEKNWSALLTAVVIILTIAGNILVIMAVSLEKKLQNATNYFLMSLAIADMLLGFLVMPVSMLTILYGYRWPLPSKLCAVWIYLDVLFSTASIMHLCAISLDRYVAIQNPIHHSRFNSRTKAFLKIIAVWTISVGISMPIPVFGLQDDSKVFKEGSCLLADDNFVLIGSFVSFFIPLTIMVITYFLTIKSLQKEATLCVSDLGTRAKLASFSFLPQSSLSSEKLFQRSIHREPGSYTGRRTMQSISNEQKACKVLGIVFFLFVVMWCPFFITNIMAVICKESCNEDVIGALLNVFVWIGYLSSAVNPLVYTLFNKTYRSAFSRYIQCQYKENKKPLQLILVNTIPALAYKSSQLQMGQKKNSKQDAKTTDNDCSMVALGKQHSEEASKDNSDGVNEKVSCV

For `Cc1cc(C(C)(C)C)c(O)c(C)c1Cn1c(=O)n(Cc2c(C)cc(C(C)(C)C)c(O)c2C)c(=O)n(Cc2c(C)cc(C(C)(C)C)c(O)c2C)c1=O`, the Potency result in assay [1], in assay [2], in assay [5], in assay [6], in assay [7] and in [8] was “inactive” in each case. In addition, the Potency entry in assay [9], in assay [10], in assay [11], in [12], in assay [13] and in [14] was “inactive” each time. The Potency entry in [15], in assay [16], in assay [17] and in assay [18] was “inactive” throughout. For the same compound, the outcome in assay [3] and in assay [4] was inactive.

With `CC(C)(C(=O)c1cccnc1)c1cccnc1`, the Potency result in assay [1], in assay [2], in [5], in assay [6], in [7] and in [8] was “inactive” throughout. Moreover, the Potency entry in [9], in [19], in assay [14], in assay [15], in assay [16] and in [17] was “inactive” in each case. Besides, in assay [18], the Potency entry was “inactive”. Moreover, the result in [3] and in [4] was inactive.

On to `COc1ccccc1Oc1c(NS(=O)(=O)c2ccc(C(C)(C)C)cc2)nc(-c2ncccn2)nc1OCCO`, for which the Potency entry in assay [1], in assay [5], in assay [6], in assay [7], in assay [8] and in [9] was “inactive” in each case. For the same compound, the Potency result in assay [19], in assay [10], in [12], in assay [13], in assay [15] and in [16] was “inactive” in each case. Moreover, the Potency entry in assay [17] and in assay [18] was “inactive” each time. The Potency in [2] is 33.5 µM (active). Further, the result in assay [3] and in [4] was inactive.

In the case of `NC(=O)Nc1ccc(Cl)c(Cl)c1`, the Potency entry in [1], in assay [2], in assay [5], in assay [6], in [7] and in assay [8] was “inactive” throughout. In addition, the Potency entry in assay [9], in [19], in assay [10], in assay [11], in assay [12] and in assay [13] was “inactive” throughout. The Potency entry in [14], in assay [16], in [17] and in assay [18] was “inactive” each time. The result in [3] and in [4] was inactive.

`CCCC(=O)OCOC(=O)C1=C(C)NC(C)=C(C(=O)OC)C1c1cccc(Cl)c1Cl` (stereo not given): the Potency entry in assay [1], in assay [2], in assay [5], in assay [6], in [7] and in assay [8] was “inactive” each time. Besides, the Potency entry in assay [9], in assay [19], in assay [10], in assay [12], in assay [13] and in assay [14] was “inactive” throughout. For the same compound, the Potency entry in assay [15], in assay [16], in assay [17] and in assay [18] was “inactive” each time. The result in assay [3] and in assay [4] was inactive.

In the case of `O=C(O)c1snc(Cl)c1Cl`, the Potency result in assay [1], in assay [5], in assay [6], in assay [7], in assay [8] and in assay [9] was “inactive” each time. The Potency result in [19], in [10], in [11], in [12], in [13] and in assay [14] was “inactive” throughout. The Potency result in [15], in assay [16], in assay [17] and in assay [18] was “inactive” in each case. In addition, the Potency in assay [2] was 68.6 µM (active). Besides, the result in [3] and in assay [4] was inactive.
